According to PubChem BioAssay (NCATS):
Inconclusive results are not listed. Values without a mark were called inactive. Calls of active or inactive are those of the source. Calls follow the shape of the dose curve; as a rule, active = well fitted inhibition curve with a large enough effect; inconclusive = small, poorly fitted or top-dose-only effect; inactive = flat fitted curve, though single readings scatter.

What follows are compounds tested on Zika virus NS2B-NS3 protease (assay: Primary screen GU AMC qHTS for Zika virus inhibitors (AID 1347154; also: nearly all actives have a fitted effect of over 70% in size;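 as to activity change, negative = inhibition: 0% = no-inhibitor control and -100% = no-enzyme control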)). Conditions: Zika NS2B-NS3 unlinked protease, AMC fluorogenic substrate; series mostly up to 54.1 µM; activity change, negative = inhibition: at the top concentration.
Description: Avindra Nath, Ph.D., National Institute of Neurological Disorders and Stroke (NINDS), Bethesda, MD
Radhakrishnan Padmanabhan, Ph.D., Georgetown University (GU), Washington D.C.
Zika Virus causes congenital defects, including microcephaly and is associated with Guillain-Barre syndrome, eningoencephalitis and myelitis in infected adult. […] Using a target-based approach, we hope to establish a screening paradigm to uncover novel, cell-active NS2B-NS3 protease (Zika Virus) specific inhibitors from NCATS' collection of small molecules using qHTS.
Early Translation Branch (ETB)
National Center for Advancing Translational Sciences (NCATS), Rockville, MD
National Institute of Health (NIH), Bethesda, Maryland
Padmanabhan lab provided the NS2B hydrophilic domain and NS3 protease domain in a noncovalent complex used for the unlinked assay. Control compound aprotinin is obtained from Thermo Scientific (#78432; Waltham, Massachusetts). NS2B-NS3 AMC substrate (Bz-Nle-Lys-Arg-Arg-AMC; Nle-KRR-AMC) purchased from Bachem (#I-1995; Torrance, CA). Ac-VKTGKR-AMC purchased from Genscript or Bachem, Ac-FAAGKR-AMC purchased from Genscript, Ac-GLVKRR-AMC purchased from Genscript, Ac-LKKR-AMC purchased from Genscript.
GU AMC unlinked NS2B-NS3 protease qHTS protocol
Briefly, 3 microL of Zika virus unlinked NS2B-NS3 protease (25 nM for linked final concentration), in assay buffer (10 mM Tris-HCl pH 8.0 with 0.01% Tween 20) was dispensed into a 1,536-well solid-bottom black plate (Greiner Bio One, Monroe, NC). […] Plates were then read immediately on a ViewLux High-throughput CCD imager (PerkinElmer, Waltham, MA) equipped with standard UV fluorescence optics (340(30) nm excitation, 450(20) nm emission) then incubated (room temperature, protected from light) for 15 minutes (~20% conversion). The change in fluorescence intensity over the 15-minute reaction period was normalized against no-inhibitor and no-enzyme controls and the resulting percent inhibition data were fitted to a 4-parameter Hill equation. Aprotinin was used as the intraplate control.
Potency is read from the fitted curve at half-maximal effect.

Compound | activity change, negative = inhibition | Potency
Cc1nc(N)ncc1-c1nc(N2CCOCC2)c2sc(C(C)(C)O)cc2n1 | 3% | 
CC(C)(C)c1cc(C(C)(C)C)c(NC(=O)c2c[nH]c3ccccc3c2=O)cc1O | 4.37% | 
COc1ccc(-n2nc(C(N)=O)c3c2C(=O)N(c2ccc(N4CCCCC4=O)cc2)CC3)cc1 | -2.28% | 
CNC(=O)c1c(F)cccc1Nc1nc(Nc2cc3c(cc2OC)CCN3C(=O)CN(C)C)nc2[nH]ccc12 | -10% | 
CCOC(=O)C1=C(C)NC2=C(C(=O)CC(C)(C)C2)C1c1ccc(-c2ccccc2)cc1 (stereo not given) |  | 17.1 µM (active)
Cc1cc(C(=O)N2CCN(c3cccc(Cl)c3)CC2)n(-c2ccccc2)n1 | 2.03% | 
C[C@H]1C[C@@H]2[C@@H]([C@@H](O)C[C@@]3(C)[C@H]2CC[C@]3(O)C(=O)CO)[C@@]2(C)C=CC(=O)C=C12 | -7.31% | 
O=C(NCCS(=O)(=O)c1ccc(C(F)(F)F)cn1)c1ccc(Cl)cc1 | 8.25% | 
C1Cc2[nH]nc(-c3nn[nH]n3)c2C1 | -2.74% | 
C1=CCOCc2cc(ccc2OCCN2CCCC2)Nc2nccc(n2)-c2cccc(c2)OCC1 | 1.42% | 
CC(=O)SC[C@@H](C)C(=O)N1CCC[C@H]1C(=O)N[C@@H](Cc1ccccc1)C(=O)O | -0.938% | 
CC1(C)OC2=C(C(=O)c3ccccc3C2=O)[C@H](NCc2ccccc2)[C@H]1O | -6.7% | 
Cn1c2ccccc2c2c3c(c4c5ccccc5n(CCC#N)c4c21)CNC3=O | -9.53% | 
CC(C)c1noc(N2CCC(COc3ccc(-c4ccc(S(C)(=O)=O)cc4)nc3)CC2)n1 | -2.24% | 
CCCCCCCCCC(=O)N[C@@H](Cc1c[nH]c2ccccc12)C(=O)N[C@H](CC(N)=O)C(=O)N[C@@H](CC(=O)O)C(=O)N[C@@H]1C(=O)NCC(=O)N[C@@H](CCCN)C(=O)N[C@@H](CC(=O)O)C(=O)N[C@H](C)C(=O)N[C@@H](CC(=O)O)C(=O)NCC(=O)N[C@H](CO)C(=O)N[C@@H]([C@@H](C)CC(=O)O)C(=O)N[C@@H](CC(=O)c2ccccc2N)C(=O)O[C@@H]1C | -0.396% | 
CNC(=O)c1ccc(-c2cnc3ncc(Cc4ccc5ncccc5c4)n3n2)cc1F | 5.64% | 
COC(=O)Nc1ccc(-c2nc(N3CCOCC3)c3cnn(C4CCN(Cc5cccnc5)CC4)c3n2)cc1 | 9.64% | 
Nc1nc(-c2nn(Cc3ccccc3F)c3ncccc23)nc(N)c1N1CCOCC1 | -7.41% | 
C=CC(=O)Nc1cc2c(Nc3ccc(F)c(Cl)c3)ncnc2cc1OCCCN1CCOCC1 | -8.97% | 
Cc1cc(N2CCOCC2)cc2[nH]c(-c3c(NC[C@@H](O)c4cccc(Cl)c4)cc[nH]c3=O)nc12 |  | 17.1 µM (active)

Compound | activity change, negative = inhibition | Potency
c1ccc2c(CCNc3ccc(Nc4ccncc4)cc3)c[nH]c2c1 | 2.25% | 
Nc1cc(C(F)(F)F)c(-c2cc(N3CCOCC3)nc(N3CCOCC3)n2)cn1 | -7.04% | 
O=c1[nH]nc(Sc2ncc([N+](=O)[O-])s2)n1-c1ccc2c(c1)OCCO2 | -3.03% | 
O=c1c2ccccc2nc2n1CCc1c-2[nH]c2ccccc12 |  | 30.4 µM (active)
C[C@]12CC[C@H](O)CC1=CCC1C2CC[C@]2(C)C(n3cnc4ccccc43)=CCC12 (stereo not given in full) | -4.14% | 
CC(O)C1C(=O)N2C(C(=O)O)=C(SC3CNC(C(=O)N(C)C)C3)C(C)C12 (stereo not given) | -10% | 
CC(C)c1cnn2c(NCc3ccccc3)cc(N[C@@H](CO)[C@H](O)CO)nc12 | 3.81% | 
OCc1ccc(-c2ccc(-c3ccc(CO)s3)o2)s1 |  | 26.7 µM (active)
NC(=O)c1c(OCc2c(F)cc(Br)cc2F)nsc1NC(=O)NCCCCN1CCCC1 | 2.11% | 
CN(C)CC=CC(=O)Nc1cc2c(Nc3ccc(F)c(Cl)c3)ncnc2cc1O[C@H]1CCOC1 | 5.38% | 
COc1cccc2nc(-c3cccs3)nc(NN3C(=O)C=C(C)C3=O)c12 | 5.67% | 
C[C@@]12O[C@@H](C[C@]1(O)CO)n1c3ccccc3c3c4c(c5c6ccccc6n2c5c31)CNC4=O |  | 21.5 µM (active)
CCOc1ccccc1OCCNC(C)Cc1ccc(OC)c(S(N)(=O)=O)c1 (stereo not given) | 1.31% | 
CCOc1cc2ncc(C#N)c(Nc3ccc(F)c(Cl)c3)c2cc1NC(=O)C=CCN(C)C | 17.2% | 
CN(C)CC(C)(C)CNc1nn2c(-c3ccccc3)nnc2cc1C1CCC1 | 6% | 
CC(=O)OCCN1C(=O)c2c(C)nc3ccc(S(=O)(=O)N4CCOCC4)cc3c2C1=O |  | inactive
CN1CCN(Cc2ccc(NC(=O)Nc3ccc(Oc4cc(NC(=O)C5CC5)ncn4)cc3)cc2C(F)(F)F)CC1 | 5.65% | 
CC1=C(CO)C(=O)O[C@@H]([C@@H](C)[C@H]2CC[C@H]3[C@@H]4C[C@H]5O[C@]56[C@@H](O)C=CC(=O)[C@]6(C)[C@@H]4CC[C@]23C)C1 | 13.3% | 
NC(=O)c1cccc2cn(-c3ccc([C@@H]4CCCNC4)cc3)nc12 |  | 24.1 µM (active)
COc1ccc2c(OCc3nnc4ccc(-c5ccccc5)nn34)ccnc2c1 | 15.4% | 
